Reference: PubChem BioAssay AID1851 (National Center for Advancing Translational Sciences (NCATS), 2009)
“And” between values parts separate entries of the source, which are not always exact repeats. Equal values may be shown once. Out of some 16,000 compounds screened, about 5,800 (36%) were called active. Not shown: some 23% with an inconclusive outcome. Calls come from the whole dose curve; as a rule, active = well fitted curve in the direction sought with a large enough effect; inconclusive = small, poorly fitted or top-dose-only effect, or effect the other way; inactive = no such curve, though single readings can be large or run the other way. This is one part of the list. Where a structure was tested more than once in an assay, its records may differ in their call.

target: Cytochrome P450 2C19 (Homo sapiens) (UniProt P33261); experiment: Cytochrome panel assay with activity outcomes; conditions: recombinant CYP, pro-luciferin dealkylation, luminescence, p450-cyp2c19; series mostly up to 57.1 µM; activity, negative = inhibition: at the top concentration
Sequence (P33261 whole entry, looked up): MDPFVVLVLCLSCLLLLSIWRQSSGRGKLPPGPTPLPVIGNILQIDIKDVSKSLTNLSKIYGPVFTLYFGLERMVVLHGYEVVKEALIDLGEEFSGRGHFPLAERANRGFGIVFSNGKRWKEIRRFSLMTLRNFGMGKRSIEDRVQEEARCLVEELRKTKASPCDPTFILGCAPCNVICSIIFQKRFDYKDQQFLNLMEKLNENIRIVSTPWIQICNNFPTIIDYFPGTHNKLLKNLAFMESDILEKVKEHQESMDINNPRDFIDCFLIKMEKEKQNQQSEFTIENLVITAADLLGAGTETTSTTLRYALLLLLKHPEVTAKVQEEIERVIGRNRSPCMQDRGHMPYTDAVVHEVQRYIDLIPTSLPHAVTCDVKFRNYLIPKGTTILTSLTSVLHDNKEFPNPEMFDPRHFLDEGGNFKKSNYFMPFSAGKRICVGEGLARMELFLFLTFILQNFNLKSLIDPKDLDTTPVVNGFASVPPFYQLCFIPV
% is set by controls: 0 for no effect and ±100 for the full control effect.

SMILES	activity, negative = inhibition	AC50
c1ccc(N2CC[C@@]3(CCCNC3)C2)nc1	10.5% (inactive)	–
C=CCn1c(O)c(C(C)=NCCCN2CCOCC2)c(=O)[nH]c1=O	4.51% (inactive)	–
CCN1C[C@@]2(COC)CC[C@H](O)[C@@]34[C@@H]2C[C@@H]([C@@H]13)[C@]1(O)C[C@@H](OC)C2C[C@H]4[C@H]1[C@H]2OC(C)=O	-2.58% [at 25.6 µM] (inactive)	–
N[C@@H](Cn1cc(I)c(=O)[nH]c1=O)C(=O)O	–	inactive
CCN(CC)c1ccc(/C=C2/C(=O)NC(=O)N(CC3CCCO3)C2=O)cc1 (stereo not given)	–	7.08 µM (active)
COC(=O)[C@@H]1[C@@H](O)[C@@]2(O)c3c(OC)cc(OC)cc3O[C@@]2(c2ccc(OC)cc2)[C@H]1c1ccccc1	8.06% [at 11.4 µM] (inactive)	–
Cc1cc(C)nc(NC2=NCCS2)n1	-7.47% (inactive)	–
CCOP(=O)(OCC)c1nc(/C=C/c2ccccc2)oc1NCc1ccccc1	–	2.24 µM (active)
CC1=NN=C(c2ccc(N)cc2)c2cc3c(cc2C1)OCO3	–	inactive and 7.94 µM (active)
N#CC(C#N)=Cc1cc(O)c(O)c(O)c1	-24.2% (inactive)	–
Cc1cc(Cc2cc(C)c(N)cc2N)c(N)cc1N	-42.7% [at 11.4 µM] (inactive)	–
CCCn1c(C)c(C(=O)c2cccc3ccccc23)c2ccccc21	–	10 µM (active)
CC(C)C12CN3CC(C(C)C)(CN(C1)C3c1cccnc1)C2=O (stereo not given)	–	14.1 µM (active)
C[N+]1(C)CCc2cc3c(cc2[C@@H]1[C@@H]1OC(=O)c2c1ccc1c2OCO1)OCO3	18.5% (inactive)	–
Cc1ccccc1-c1cncnc1NCCc1cnc[nH]1	–	0.0501 µM (active)
NC[C@@H](CC(=O)O)c1ccc(Cl)cc1	–	inactive
O=C(c1ccccc1)[C@H]1[C@H](c2ccccc2[N+](=O)[O-])N1C1CCCCC1 (stereo not given in full)	-82.8% [at 11.4 µM] (inactive)	–
C[C@@]12CC[C@H](O)C[C@@H]1CC[C@H]1[C@H]2CC[C@@]2(C)[C@@H](C3=CC(=O)OC3)CC[C@]12O	29% [at 25.6 µM] (inactive)	–
CS(=O)c1ccc(-c2nc(-c3ccc(F)cc3)c(-c3ccncc3)[nH]2)cc1 (stereo not given)	–	inactive and 39.8 nM (active)
CCCCCCCCCOc1ccc2[nH]cc(CCN)c2c1	–	10 µM (active)
C[C@@]12C(=O)OC(=O)[C@@]1(C)[C@H]1CC[C@@H]2O1	8.99% (inactive)	–
Clc1cnc(Oc2ccc(Oc3ncc(Cl)cc3Cl)cc2)c(Cl)c1	-18.5% (inactive)	–
CN1CC[C@@]2(CCCN(C(=O)c3ccncc3)C2)C1	-25.8% (inactive)	–
c1csc(CN2CC[C@@]3(CCCNC3)C2)n1	-36.5% (inactive)	–
O=[As](O)(O)c1ccc(N=Nc2ccc(O)cc2)cc1	-12.7% [at 11.4 µM] (inactive)	–

SMILES	activity, negative = inhibition	AC50
C[C@@H]1O[C@H](O[C@H]2C[C@@H](O)[C@@]3(CO)[C@H]4[C@@H](O)C[C@]5(C)[C@@H](C6=CC(=O)OC6)CC[C@]5(O)[C@H]4CC[C@]3(O)C2)[C@@H](O)[C@H](O)[C@@H]1O	-10.4% [at 25.6 µM] (inactive)	–
Nc1nc(N)c(Cn2ccnc2)c(=O)[nH]1	32.7% [at 11.4 µM] (inactive)	–
CNC[C@H](O)c1ccc(OC(=O)C(C)(C)C)c(OC(=O)C(C)(C)C)c1	–	inactive
CCOC(=O)C1=C(C)OC(N)=C(C#N)C12C(=O)N(C)c1ccccc12 (stereo not given)	–	28.2 µM (active)
O=C(Nc1ccccc1)N1CC[C@@]2(CCCN(C(=O)Oc3ccccc3)C2)C1	-42.9% (inactive)	–
C[C@H]1C(=O)O[C@@H]2CCN3CC=C(COC(=O)[C@@](C)(O)[C@@]1(C)O)[C@H]23	5.72% [at 25.6 µM] (inactive)	–
CC(C)COC(=O)OCN1C(=O)CN(CCN2CC(=O)N(COC(=O)OCC(C)C)C(=O)C2)CC1=O	1.24% (inactive)	–
O=c1[nH]c(=O)n([C@H]2C[C@H](O)[C@H](CO)O2)cc1/C=C\Br	19.9% (inactive)	–
O=C(O)Cc1ccc([N+](=O)[O-])cc1[N+](=O)[O-]	-28.8% [at 11.4 µM] (inactive)	–
C[C@H](N)Cc1c[nH]c2ccc(OCc3cccs3)cc12	–	inactive
CCCCN(CCCC)CCC(O)c1cc2c(Cl)cc(Cl)cc2c2cc(C(F)(F)F)ccc12 (stereo not given)	9.25% [at 25.6 µM] (inactive)	–
Nc1nc(N)c2nc(CNc3ccc(C(=O)N[C@H](CCC(=O)O)C(=O)O)cc3)cnc2n1	2.1% (inactive)	–
CC1=CC(=O)C2=C(C)C[C@@H](O)[C@@H]3[C@@H](OC(=O)[C@H]3C)[C@H]12	-9.8% [at 25.6 µM] (inactive)	–
O=C1OC(=O)[C@@H]2[C@@H]1[C@@H]1CC[C@H]2O1	12.7% (inactive)	–
O=C(Oc1ccccc1)N1CCC2(CCN(Cc3nccs3)CC2)CC1	–	inactive
CC(=O)[C@@H]1CC[C@@H]2[C@@H]3CC=C4C[C@H](OS(=O)(=O)O)CC[C@@]4(C)[C@H]3CC[C@]21C	-13.8% (inactive)	–
O=C(O)CN1C(=O)CN=C(c2ccccn2)c2cc(Cl)ccc21	33.4% [at 11.4 µM] (inactive)	–
[N-]=[N+]=NCC(=O)c1c[nH]c(=O)[nH]c1=O	30.9% [at 11.4 µM] (inactive)	–
C=CCO[C@@H](Cn1ccnc1)c1ccc(Cl)cc1Cl	–	0.01 µM (active)
CNC(=O)OCC[N+](C)(C)C	20.4% (inactive)	–
CCCCn1c(N)c(C(=O)NCc2cccs2)c2nc3ccccc3nc21	–	3.98 µM (active)
O=C(c1ccccc1F)c1cn(Cc2ccccc2)c2ccccc12	–	1.26 µM (active)
CN1CCN(C(=O)O[C@@H]2c3nccnc3C(=O)N2c2ccc(Cl)cn2)CC1	–	15.8 µM (active)
Cc1nc2sccc2c(=O)n1-c1ccccc1Cl	–	2.82 µM (active)
CN(C)c1ccc(NC(=O)CN2C(=O)CN=C(c3ccccc3)c3ccccc32)cc1	–	2.24 µM (active)
